Data taken from PubChem BioAssay (NCATS).
Active and inactive are the calls of the source. Calls follow the shape of the full dose curve.

Target: Guanidinoacetate N-methyltransferase (Homo sapiens) (UniProt Q14353)
Assay: Confirmatory Screen for Target Class Profiling of Small Molecule Inhibitors of Methyltransferases (AID 1745852); as to activity change, negative = inhibition: % is scaled to controls: 0 for no effect and ±100 for the full control effect
Conditions: MTase-Glo luminescence, SAH detection, recombinant enzyme; activity change, negative = inhibition: at 57.3 µM (top of the series) unless noted; series mostly up to 57.3 µM

| SMILES | activity change, negative = inhibition | Potency |
| --- | --- | --- |
| CCCn1c(=O)c2cc(F)ccc2n2c(SCc3c(F)cccc3Cl)nnc12 | 0.239% | – |
| COc1ccc(CCN2C(=O)c3cc4oc(C)cc4n3CC2(C)C(=O)NC2CCCCC2)cc1OC (stereo not given) | -4.8% | – |
| COc1ccc(OC)c2c1cc1n2CC(C)(C(=O)NC2CCCCC2)N(Cc2cccnc2)C1=O (stereo not given) | -5.74% | – |
| Cc1ccc(Cn2c(=O)c3ccccc3n3c(CCC(=O)NCCCN4CCN(C)CC4)nnc23)cc1 | -1.36% | – |
| CN1CCN(c2ncnc3sc4c(c23)CCNC4)CC1 | 0.536% | – |
| COc1ccc(C2CC(=O)c3cc(-c4nc(-c5cccc([N+](=O)[O-])c5)cs4)c(=O)n(-c4ccccc4N)c3C2)cc1 (stereo not given) | -4.17% | – |
| CCCC1c2cccn2CCN1C(=O)Nc1ccc(F)cc1F (stereo not given) | 1.31% | – |
| O=C(Cc1ccsc1)Nc1ccc2c(N3CCCC3)ncnc2c1 | 4.54% | – |
| CCCC1c2cccn2CCN1C(=O)Nc1ccc(C)cc1Cl (stereo not given) | – | inactive |
| COc1ccc(OC)c2c1cc1n2CC(C)(C(=O)NC2CCCCC2)N(Cc2ccccn2)C1=O (stereo not given) | -3.03% | – |

Target: Nicotinamide N-methyltransferase (Homo sapiens) (UniProt P40261)
Assay: as above
Conditions: MTase-Glo luminescence, SAH detection, recombinant enzyme; measured here: NNMT max response; stronger effect = lower value

Chain of Nicotinamide N-methyltransferase (Homo sapiens) (P40261 whole entry, looked up): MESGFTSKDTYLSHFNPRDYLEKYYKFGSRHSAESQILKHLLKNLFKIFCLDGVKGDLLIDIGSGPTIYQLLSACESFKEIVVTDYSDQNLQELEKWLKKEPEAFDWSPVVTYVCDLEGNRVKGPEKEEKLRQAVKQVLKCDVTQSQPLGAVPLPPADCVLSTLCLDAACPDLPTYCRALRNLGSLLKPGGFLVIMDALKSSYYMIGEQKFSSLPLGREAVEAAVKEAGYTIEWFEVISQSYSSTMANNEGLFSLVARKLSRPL

| SMILES | activity |
| --- | --- |
| CCCS(=O)(=O)N1CCCC(Cn2c(C)nc3cccnc32)C1 (stereo not given) | 7.76% |
| COc1ccc(-c2nnn3c2nc(N2CCOCC2)c2ccccc23)cc1 | -27.8% |
| Cc1ccc(NC(=O)N2CCc3c(c4ccccc4n3CC3CC3)C2)cc1 | 5.96% |
| CC[C@H](C)NC(=O)c1sc(=S)n2c1[nH]c(=O)c1cc(Cl)ccc12 | -78.5% |
| Cc1cc(NS(=O)(=O)c2ccc3[nH]c(=O)[nH]c3c2)ccc1Br | -14.5% |
| CC(C)Cn1c(=O)c2ccccc2n2c(CCC(=O)N3CCN(c4ccccc4F)CC3)nnc12 | -58.2% |
| c1ccc(-c2cc3c(cn2)NCCN(Cc2ccccn2)C3)cc1 | -8.79% |
| CCN(CC)CCNC(=O)CCc1nnc2n(CCc3ccccc3)c(=O)c3ccccc3n12 | -10.6% |
| COc1ccc(S(=O)(=O)NC[C@H]2Cn3c(-c4ccc(Cl)cc4)cnc3CO2)cc1 | -23.7% |
| CC1CCN(CCCNC(=O)CCc2nnc3n(Cc4ccc(Cl)cc4)c(=O)c4ccccc4n23)CC1 | -19% |
| Cc1cccc(N2CCN(C(=O)CCc3nnc4n(CCC(C)C)c(=O)c5ccccc5n34)CC2)c1C | -48.8% |
| CCCC1c2cccn2CCN1C(=O)Nc1ccc(OC)cc1 (stereo not given) | -13.3% |
| COc1cccc(CN2CCCC3(CNc4ccccc4[S+](=O)([O-])N3)C2)c1 (stereo not given) | -12.2% |
| COc1ccccc1-c1[nH]nc2ncc(C(=O)N3CCN(Cc4ccccc4)CC3)nc12 | -37.2% |
| Cc1cnc(C2CCC2)n1C1CCN(C(=O)CCC2CCCC2)CC1 | -13.3% |
| Cc1cc(-c2cc3c(cn2)N(C)CCN(C)C3)ccn1 | 2.35% |
| O=[S+]1([O-])NC2(CCCN(Cc3c(F)cccc3Cl)C2)COc2ccccc21 (stereo not given) | -5.33% |
| Cc1noc(C)c1-c1cnc(Nc2ccncc2)c2c1CCO2 | -6.04% |
| CNc1cc(C2CC(NC(=O)COc3ccc(Cl)cc3C)C2)nc(N)n1 (stereo not given) | -5.16% |
| COc1ccccc1CNC(=O)C1(C)Cn2c(cc3ccccc32)C(=O)N1Cc1ccc(OC)c(OC)c1 (stereo not given) | -60.4% |

| SMILES | activity |
| --- | --- |
| COc1cccc([S+](=O)([O-])N2CCC3(C2)N=C(c2cccnc2)C(=O)N3)c1 (stereo not given) | -8.17% |
| O=C(NCc1ccc2c(c1)OCO2)c1sc(=S)n2c1[nH]c(=O)c1ccc(Cl)cc12 | -87.4% |
| O=C(NCc1cccc(F)c1)c1nc2c(o1)CCN(CC1CCCC1)CC2 | 5.46% |
| COc1ccc(NC(=O)CCc2ccnc(N3CCCC3)c2)c(OC)c1 | -4.13% |
| Cc1cccc(N2CCN(C(=O)CCc3nnc4n(CC(C)C)c(=O)c5ccccc5n34)CC2)c1C | -69.8% |
| O=C(NCc1cccc(Cl)c1)c1sc(=S)n2c1[nH]c(=O)c1cc3c(cc12)OCO3 | -63.2% |
| Cc1ccc(NC(=O)CSc2nnc3n(CC(C)C)c(=O)c4ccccc4n23)cc1 | -8.6% |
| Cc1cnc(C2CC2)n1C1CCN(S(=O)(=O)c2ccc3c(c2)OCCO3)CC1 | -30.4% |
| COc1ccccc1CC(=O)N1CCCc2ncc(C(=O)Nc3cccc(Cl)c3)cc21 | 9.05% |
| COC(=O)C(Cc1c[nH]c2ccccc12)NC(=O)c1ccccc1Br (stereo not given) | -4.76% |
| CCCn1c(=O)c2cc(F)ccc2n2c(SCc3c(F)cccc3Cl)nnc12 | -24.8% |
| COc1ccc(CCN2C(=O)c3cc4oc(C)cc4n3CC2(C)C(=O)NC2CCCCC2)cc1OC (stereo not given) | -78.3% |
| COc1ccc(OC)c2c1cc1n2CC(C)(C(=O)NC2CCCCC2)N(Cc2cccnc2)C1=O (stereo not given) | -28.2% |
| Cc1ccc(Cn2c(=O)c3ccccc3n3c(CCC(=O)NCCCN4CCN(C)CC4)nnc23)cc1 | -12.5% |
| CN1CCN(c2ncnc3sc4c(c23)CCNC4)CC1 | -71.2% |
| COc1ccc(C2CC(=O)c3cc(-c4nc(-c5cccc([N+](=O)[O-])c5)cs4)c(=O)n(-c4ccccc4N)c3C2)cc1 (stereo not given) | -5.71% |
| CCCC1c2cccn2CCN1C(=O)Nc1ccc(F)cc1F (stereo not given) | -4.75% |
| O=C(Cc1ccsc1)Nc1ccc2c(N3CCCC3)ncnc2c1 | 3.05% |
| CCCC1c2cccn2CCN1C(=O)Nc1ccc(C)cc1Cl (stereo not given) | -6.98% |
| COc1ccc(OC)c2c1cc1n2CC(C)(C(=O)NC2CCCCC2)N(Cc2ccccn2)C1=O (stereo not given) | -22.4% |
